High-throughput results from PubChem BioAssay.
Hits are enriched below; roughly 5.2% of the tested compounds scored in any of these assays.
Sfp PPTase inh = qHTS Assay for Inhibitors of Bacillus subtilis Sfp phosphopantetheinyl transferase (PPTase). 4'-phosphopantetheinyl transferase ffp (Bacillus subtilis), Q9F4F7. Biochemical Sfp PPTase activity, qHTS. Potency, µM, actives largely listed as inhibitors. hit rate 3.5% among 310,000. AID 1490, 2009;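 further: the enzyme is Sfp with the accession as filed and its product quenches rhodamine fluorescence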
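Fluorescence-quenching assay: 15 nM Sfp-PPTase preincubated 15 min at room temperature with compound, then 5 uM rhodamine-CoA and 12.5 uM BHQ-2-labelled YbbR peptide added. Fluorescence (ex 525/em 598 nm) read at start and after 30 min; difference gives rate.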
Tau fluor counter = Counterscreen qHTS for Inhibitors of Tau Fibril Formation, Fluorescence Polarization; tau K18 P301L Alexa594 fluorescence, heparin fibrillization; Potency, µM (highest dose often 57.7 µM); hit rate 0.93% among 280,000; further: nearly all actives have a fitted effect of over 55% in size
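Human K18 P301L tau (15 uM unlabeled plus 0.24 uM Alexa 594-labeled, final) in 100 mM sodium acetate pH 7 was mixed with compound and 20 uM heparin and incubated 6 hr at 37 C.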
Coupling enz = qHTS Assay for Inhibitors of Fructose-1,6-bisphosphate Aldolase from Giardia Lamblia: Coupling assay counterscreen | coupling enzyme system counterscreen, AmpLite Red fluorescence | AID 2472, 2010 | activity change, negative = inhibition, % at 58.2 µM, hits read low | hit rate 0.67% among 290,000; in the data active means activity change below about -30%
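First, compound is pin-transferred into glyceraldehyde-3-phosphate coupling-enzyme reagent at 57.5 uM final and held 10 min at RT. Next, substrate, coupling system and AmpLite Red are added. After 20 min RT, fluorescence (525/598 nm) is read.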
Tau fibril ThT = qHTS for Inhibitors of Tau Fibril Formation, Thioflavin T Binding; hit rate 2.1% among 270,000; Microtubule-associated protein tau (Homo sapiens), P10636; recombinant tau K18 P301L, heparin-induced fibrillization, ThT fluorescence; Potency, µM (highest dose often 57.4 µM), actives largely listed as inhibitors; further: nearly all actives have a fitted effect of over 55% in size
Target sequence (P10636 561-689 P618L limits assumed): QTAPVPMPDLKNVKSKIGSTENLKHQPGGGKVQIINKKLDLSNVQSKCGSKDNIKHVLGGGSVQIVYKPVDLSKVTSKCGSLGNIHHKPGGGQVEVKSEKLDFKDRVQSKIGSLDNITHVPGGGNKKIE
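Using a mix of unlabeled (15 uM) and Alexa 594-labeled (0.24 uM) tau K18 P301L, heparin-triggered fibrillization over 6 hr at 37 C was scored by ThT fluorescence.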
Tau fibril FP = qHTS for Inhibitors of Tau Fibril Formation, Fluorescence Polarization; K18 P301L tau heparin fibrillization, Alexa594 FP, 6 h; hit rate 0.39% among 280,000; AID 1468, 2008; Microtubule-associated protein tau (Homo sapiens), P10636; Potency, µM (series often up to 57.7 µM), most hits filed as inhibitors; further: nearly all actives have a fitted effect of over 55% in size
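Human K18 P301L fragment (15 uM unlabeled plus 0.24 uM Alexa 594-labeled) in 100 mM sodium acetate pH 7 with compound, aggregation induced by 20 uM heparin for 6 hr at 37 C. ThT (30 uM) added for 1 hr, then Alexa 594 FP read.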
Numbers stand for hits; n = inactive; u = inconclusive; x = not tested or not shown; ! = not active in a repeat; [ ] = dose if it differs, or a comment. Unless noted, the call rests on the fitted dose curve; in most records, active means well fitted curve in the direction sought with a large enough effect; inconclusive means small, poorly fitted or top-dose-only effect, or another doubt; inactive means no such curve, though single readings can be large; an effect the other way counts as inactive or inconclusive.

SMILES	Sfp PPTase inh	Tau fluor counter	Coupling enz	Tau fibril ThT	Tau fibril FP
CO[C@@H]1COC(=O)CCC[C@@H](C)[C@H](OC)COC(=O)[C@H](Cc2ccccc2)NC(=O)C/C=C\[C@H]1C	n	n[11.6 µM]	n	n[11.5 µM]	n[11.6 µM]
CN(C)C(=O)c1ccc(-c2ccc3ncnc(N4CCOCC4)c3c2)cc1	n	x	n	x	x
Cc1cccc(NC(=O)C2CCCN(S(=O)(=O)c3c(C)n[nH]c3C)C2)c1 (stereo not drawn)	x	n	x	n	n
O=c1cc(-c2ccccc2)oc2cc(O)c(O)c(O)c12	28.2µM!	u	-44.6	25.1µM	28.2µM
CN1C(=O)c2ccc(N(C)C)cc2C1=O	n	n	n	n	n
Cc1cccc(C)c1NC(=O)c1cc(S(=O)(=O)N2CCc3ccccc3C2)ccc1F	x	n	x	n	n
Cc1ccccc1NC(=S)Nc1ccccn1	56µM	n	n	n	n
CCOC(=O)c1c(C)[nH]c(C)c1S(=O)(=O)N1CCCC(C(=O)Nc2cccc(CC)c2)C1 (stereo not drawn)	x	n	x	n	n
COCCNC(=S)N/N=C1\CC(C)CC(C)(C)C1 (stereo not drawn)	50µM	n	n	n	n
COc1ccc(NC(=S)Nc2ccc3nccnc3c2)cc1	44.7µM	n	-38.0	u	n
Cc1cc(C)c2nc(-c3ccccn3)cc(C(=O)NCc3cc(C)n(C)n3)c2c1	n	n	n	n	n
Cc1ccc(CNC(=O)Cn2c3ncccc3c(=O)n2-c2ccc(C)cc2)cc1	x	n	x	n	n
O=C(O)CCC(=O)Nc1ccc(N2CCCCCC2)cc1	22µM	n	n	n	n
COc1ccc2nc(NC(=O)c3nc(SCc4ccccc4F)ncc3Cl)sc2c1	x	n	x	n	n
CCN1CCN(c2ncnc3c2c(-c2ccccc2)cn3-c2ccc(F)cc2)CC1	40µM	n	n	n	n
CCn1c(O)c(C=NC2CCCC2)sc1=S	n	n	n	n	n
COCCCn1c(=O)c2ccccc2n2c(=S)[nH]nc12	79µM	x	n	x	x
CCOc1cc(/C=C2\N=C(SCC)SC2=O)cc([N+](=O)[O-])c1OC(C)=O	u	u	n	4µM	n
O=S(=O)(c1ccc(F)cc1)N1CN(Cc2ccco2)c2nc3ccccc3nc21	56µM	u	n	32µM	u
CC1CCN(C(=O)CSc2nnc(-c3cc4ccccc4cc3O)n2Cc2ccco2)CC1	28µM	n	n	u	n
Cc1c(NC(=S)/C=C2\N(C)c3ccccc3C2(C)C)c(=O)n(-c2ccccc2)n1C	50.1µM	n	x	u	n
O=C(O)CCCC/C=C\C[C@@H](O)/C=C/C=C/C=C\[C@@H](O)CCCC(=O)O	n	n	n	n	n
Cc1ccsc1C1C(C#N)=C(N)OC2=C1C(=O)CCC2 (stereo not drawn)	56.2µM	n	n	n	n
Cc1ccc(NC(=O)Cn2nnc(-c3nc(-c4ccc(Cl)cc4)no3)c2N)cc1C	x	n	x	n	n
CCc1ccc(C(=O)CSc2n[nH]c(C)n2)cc1	56µM	n	n	n	n
SMILES	Sfp PPTase inh	Tau fluor counter	Coupling enz	Tau fibril ThT	Tau fibril FP
Nc1cc(N)cc(-c2nc3ccccc3[nH]2)c1	n	13µM[quencher]	n	13µM	n
COc1ccc(NC(=O)C2CCCN2S(=O)(=O)c2ccc3c(c2)CCCC(=O)N3)cc1Cl (stereo not drawn)	x	n	x	n	n
O=C(Nc1ccc(OC(F)(F)F)cc1)C(Cc1ccccc1)NS(=O)(=O)c1cccc2nsnc12 (stereo not drawn)	x	u	x	n	15.8µM
CCn1c(=O)c(C(=O)Nc2ccccc2C)c(O)c2ccccc21	n	n	n	n	n
COc1ccc(CC(=O)Nc2ccc3nc(Nc4ccc(OC)cc4)cc(C)c3c2)cc1	x	3.5µM[quencher]	x	u	n
CCOc1ccc(CCNC(=O)c2oc(=O)c3ccccc3c2-c2ccc(C)cc2)cc1OCC	x	n	x	n	n
FC(F)(F)c1ccc(Cl)c(N/N=C/c2ccc(N3CCOCC3)s2)c1	n	13µM[quencher]	n	u	n
Cc1ccc(C(=O)Nc2nc(=O)n(C(=O)c3ccccc3Cl)s2)cc1	n	n	n	13µM	u
CCOC(=O)C1CCCN(c2c(C(=O)c3ccc(C)cc3)cnc3ccc(OCC)cc23)C1 (stereo not drawn)	x	n	x	n	n
COC(=O)c1c(SCC(=O)NC2CCCCC2)[nH]c2ccccc2c1=O	n	x	x	x	x
C=CCN1C(=O)/C(=C/c2ccc(O)cc2)S/C1=N/c1nccs1	n	3.5µM[quencher]	n	u	u
Cc1[nH]c2ccccc2c1CCN(Cc1cccs1)C(=S)Nc1ccccc1	n	11µM[quencher]	n	n	n
COc1ccc(OC)c(NC(=O)c2nnn(CC(=O)Nc3ccc(C(C)C)cc3)c2N)c1	x	14.1µM[quencher]	x	u	n
